Test results as given in PubChem BioAssay AID463173 (ICCB-Longwood Screening Facility, Harvard Medical School, 2010).
About 1,700 (3.3%) of roughly 52,000 compounds were called active. Shown is part of a subset that was picked to be rich in actives. Values without a mark were called inactive. Cut-off read from the data, not from the text of the source: active = survival mostly below about 52% (no sharp cut-off); inactive = mostly above about 56%.

Each molecule was assayed on Wild type (assay: S. aureus survival, RN4220 and DeltatarO strains – OD600, teichoic acid synthesis inhibitors, primary screen (AID 463173)). Details: S. aureus RN4220 wild type/DeltatarO growth, OD600, 18 h, active compounds read low, screened at 18.75 µg/mL (by protocol).

Structure (SMILES)	survival
CCOc1ccccc1-c1nc(-c2ccc(-c3ccccc3)nc2OCC)no1	-1% (active)
CCCn1c(COc2cccc(C)c2)nc2ccccc21	25% (active)
Cc1ccccc1C(=O)Oc1c(Sc2ccccc2)c(C)nn1C(C)(C)C	50%
CCOC(=O)c1cnc2ccc(OCC)cc2c1N1CCN(c2cccc(Cl)c2)CC1	-9% (active)
CCOc1cc(Cn2c(-c3ccc(O)c(OCC)c3)nc3ccccc32)ccc1O	80%
COc1ccc2cc(C(=O)NCc3ccc4c(c3)CCN4C(=O)c3ccc(C)cc3)[nH]c2c1	84%
CCOC(=O)NNC(=O)C1CCC(C)CC1 (stereo unspecified)	64%
CCN1C(=O)SC(CC(=O)O)C1=O (stereo unspecified)	99%
CCOc1ccc(CNC(=O)c2ccccc2NC(=O)c2nsc3ccccc23)cc1	-6% (active)
Cc1ccc(NS(=O)(=O)c2ccc3nc(-c4ccccc4)[nH]c3c2)c(Cl)c1	60%
Cc1ccccc1NC(=O)c1c(NC(=O)C(F)(F)F)sc2c1CCCCC2	1% (active)
COc1ccc(OC)c(Nc2ncnc3c2cnn3-c2ccc(C)cc2)c1	14% (active)
CCc1cccc(C)c1NS(=O)(=O)c1ccc(-n2cccn2)cc1	128%
COC(=O)c1cc2sc(C)cc2n1Cc1ccc(F)cc1Cl	65%
COC(=O)c1c(SC)nc2ccccc2c1OCc1ccc(C)cc1	75%
Cc1ccc(C)c(NC(=O)c2nnn(CC(=O)Nc3cccc(C)c3C)c2N)c1	88%
COc1ccc(OC)c(NC(=O)CSC2=Nc3ccccc3C3=NC(CCC(=O)NCc4ccccc4)C(=O)N23)c1 (stereo unspecified)	-3% (active)
O=C(Nc1cccc(C(=O)OCc2cc(=O)n3nc(C4CC4)sc3n2)c1)c1ccccc1	1% (active)
O=C(Nc1cccc(Br)c1)c1cc(-c2ccc3c(c2)OCCO3)on1	80%
CC(NC(=O)c1cc(-c2ccc(Cl)cc2)on1)c1ccccc1 (stereo unspecified)	140%
CC(C)(C)c1ccc(C(=O)NCC(c2ccco2)S(=O)(=O)c2ccccc2)cc1 (stereo unspecified)	70%
O=c1n(Cc2cccc(F)c2)c2ccccc2c2nc(-c3ccccc3)nn12	34%
COc1ccc(C(C(=O)NCc2ccccc2)N(Cc2ccco2)C(=O)c2cnccn2)cc1 (stereo unspecified)	101%

Structure (SMILES)	survival
CCOC(=O)c1ccc(NC(=O)CSc2nnc(CNC(=O)c3ccc(OC)cc3)n2CC)cc1	134%
CC(C)(CO)NC(=O)c1cc(-c2ccc(Cl)cc2Cl)on1	123%
COc1ccc(-c2cc3ncc(C(=O)c4cc([N+](=O)[O-])ccc4O)cn3n2)cc1	58%
Cc1ccc(-n2cccn2)cc1	113%
COc1ccc(-c2nc(CCNC(=O)c3cccs3)cs2)cc1OC	159%
CCc1nc2ccc(C(=O)N3CCN(c4ccccc4F)CC3)cc2nc1CC	68%
O=S(=O)(NCc1nc2cccnc2n1Cc1ccccc1Cl)c1ccc(F)c(Cl)c1	76%
CCc1nn2c(=O)cc(COC(=O)Cc3ccccc3)nc2s1	59%
Cc1cc(=O)c2cc(C(=O)Nc3ccc(F)cc3)ccc2[nH]1	87%
CCn1c(=O)c2sccc2n2c(CCCC(=O)N3CCN(c4ccc(OC)cc4)CC3)nnc12	96%
C=C(C)CSc1nc2sc3c(c2c(=O)n1-c1ccccc1)CCC(C)C3 (stereo unspecified)	67%
Brc1cccc(-c2nnn3c2nc(N2CCCCC2)c2ccccc23)c1	76%
Cc1ccccc1CNC(=O)Cc1csc2ccccc12	94%
CC(C)Cn1c(C2CC(=O)N(c3ccccc3Cl)C2)nc2ccccc21 (stereo unspecified)	97%
CN(C(=O)Cn1cc(S(=O)(=O)Cc2ccccc2Cl)c2ccccc21)c1ccccc1	146%
C#CCn1c(COc2ccccc2C)nc2ccccc21	115%
COc1ccc(Cl)cc1NCc1nnc2n1CCCCC2	0% (active)
Cc1nc2ccn(Cc3ccco3)c(=O)c2cc1C(=O)NCc1ccc(Cl)cc1	60%
Cc1ccc(C2c3[nH]c4ccccc4c3CCN2C(=O)c2ccc(N(C)C)cc2)cc1 (stereo unspecified)	68%
O=C(NCc1ccccc1Cl)c1nnc(Cc2ccc(Cl)cc2)o1	85%
Cc1cc(Nc2cccc(C(F)(F)F)c2)nc2ccc(NC(=O)Cc3ccc(Cl)cc3)cc12	78%
Cc1cccc(-c2nc(S(=O)(=O)c3ccc(Cl)cc3)c(N3CCCCCC3)o2)c1	41%
CCc1ccc(-n2c(Cc3ccccc3)nnc2SCc2nc(-c3cccs3)no2)cc1	99%
